# Test results from PubChem BioAssay AID1730 (National Center for Advancing Translational Sciences (NCATS), 2009).
# Inconclusive results are not listed. A call without a number means that no potency is given here. Calls of active or inactive are those of the source. Calls follow the shape of the dose curve; as a rule, active = well fitted inhibition curve with a large enough effect; inconclusive = small, poorly fitted or top-dose-only effect; inactive = no such curve, though single readings can be large or run the other way.
# Assay: Counterscreen Assay for Inhibitors of the ERK Signaling Pathway using a Homogeneous Screening Assay
# Conditions: AlphaScreen bead counterscreen in cell lysate, 5 h; series mostly up to 45.6 µM
# From the text: qHTS Assay for Inhibitors of the ERK Signaling Pathway using a Homogeneous Screening Assay
# NIH Chemical Genomics Center [NCGC]
# NIH Molecular Libraries Screening Centers Network [MLSCN]
# Assay Submitter (PI): Dr. Wei Zheng, NCGC/NIH
# The Ras/extracellular-signal-regulated kinase (ERK) mitogen activated protein (MAP) kinase signaling pathway (ERK1/2 cascade) plays is a key role in transmitting signals from the cell surface to the nucleus (Nishida and Gotoh 1993; Chang and Karin, 2001). The cascade is initiated by the small G-protein Ras, which recruits Raf […], where activation occurs. Alternatively, this pathway can be activated by elevating intracellular cAMP.
# Activation of the ERK pathway is essential in increased cell division and cell survival. Sustained and constitutive activation of the ERK pathway, however, has been linked to uncontrolled cell proliferation, increased cell survival, and tumor progression. Thus, the ERK has been as an attractive target for cancer chemotherapy in the past few years (Sebolt-Leopold and Herrera, 2004). Given its physiological and pathological importance, assessment of ERK phosphorylation has been broadly performed in both basic research and drug discovery. Most assays for the measurement of ERK phosphorylation use the antibody-based detection methods, such as western blot and ELISA. These assays require multiple reagent additions with cell wash steps and are not suitable for high-throughput screening.
# The current cell-based ERK phosphorylation assay was performed using AlphaScreen platform. AlphaScreen is a two bead-based proximity-dependent chemical energy transfer luminescent assay platform. The assay reagents (ERK SureFire(TM) kit) were supplied from TGR BioSciences (Australia). In the presence of specific antibodies, phosphorylated ERK will bring "donor" and "acceptor" beads to a proximity range (<200 nm), and subsequently lead a chemical luminescent reaction upon exciting donor beads with 680 nm laser. To exclude the assay-related false positives, we used a biotinylated rabbit IgG to perform a counter-screen. The biotinylated antibody mimics the phosphorylated ERK1/2 for bringing streptavidin coated beads and protein-A coated beads to a proximity range for the AlphaScreen detection.
# NCGC Assay Protocol Summary:
# Biotinylated rabbit IgG was used to perform a counter-screen in the context of an AlphaScreen assay kit provided by PerkinElmer. Data were normalized to the controls for basal activity (DMSO only) and 100% activation (25 nM IgG). AC50 values were determined from concentration-response data modeled with the standard Hill equation.
# (1) Seed 4 ul/well of resuspended frozen HEK293 cells containing 2000 cells in white 1536-well plates for overnight with 1% FBS at 37C under a humidified atmosphere containing 5% CO2 and 95% air.
# (2) Add 23 nL compounds in DMSO solution. The final titration was 0.6 nM to 46 uM.
# (3) Incubate at 37C for 30 min.
# (4) Dispense 0.5uL vasopressin (25 nM in final)
# (5) Incubate at 37C for 5 min.
# (6) Dispense 0.5uL of 1:2 diluted 5x lysis buffer.
# (7) Incubate at 37C for 10 min.
# (8) Dispense 1.5uL of mixture of activation buffer and reaction buffer with AlphaScreen beads (streptavidin donor beads and protein-A acceptor beads, 10 ng/well for each).
# (9) Incubate at room temperature for 5 hr.
# (10) Detect the assay plate in an EnVision plate reader (PerkinElmer) using the AlphaScreen detection mode.
# Keywords: ERK, MEK, type-1 vasopressin receptors, homogenous, cell-based kinase assay, MLSMR, MLSCN, NIH Roadmap, qHTS and NCGC
row,Compound,Potency
1,O=c1cc(-c2ccc(O)cc2)oc2cccc(O)c12,inactive
2,CCCCC[C@H](O)C=C[C@H]1[C@H](O)CC(=O)[C@H]1CCCCCCC(=O)O,inactive
3,CC(/C=C/c1ccccc1)=N\Nc1ccccc1[N+](=O)[O-],3.16 µM (active)
4,CCOC(=O)Cc1csc(NC(=O)CSc2ncnc3c2cnn3-c2ccc(OC)cc2)n1,inactive
5,CCOC(=O)c1ccc(NC(=O)c2ccc(C)c(S(=O)(=O)N3CCOCC3)c2)cc1,inactive
6,Cc1ccc(Nc2ncnc3sc(C)c(C)c23)cc1,inactive
7,CNc1cccc2c1C(=O)c1ccccc1C2=O,5.01 µM (active)
8,Cc1cc2nc3ccc(=[N+](C)C)cc-3sc2cc1N,inactive
9,COc1cc2ncnc(Nc3cccc(Cl)c3)c2cc1OC,inactive
10,Cc1nc2ccccc2c2oc(C(=O)N3CCc4ccccc4C3)cc12,inactive
11,N#CC(C#N)=C1C=CC=CN1/C(=C\c1ccco1)C(=O)c1ccc(Cl)cc1,inactive
12,C=C[C@@]1(C)CC(=O)[C@@]2(O)[C@@]3(C)[C@@H](O)CCC(C)(C)[C@@H]3[C@H](OC(=O)CCN(C)C)[C@H](OC(C)=O)[C@@]2(C)O1,inactive
13,Fc1ccc(Nc2ncnc3sc4c(c23)CCC4)cc1F,inactive
14,O=C1c2ccccc2C(=O)c2c1cccc2N1CCCC1,10 µM (active)
15,COc1ccc(CC(=O)Nc2cccc(-c3nnc(-c4ccc(C)cc4)o3)c2)cc1OC,inactive
16,CCOc1ccc(/C(O)=C2/C(=O)C(=O)N(c3ncccn3)C2c2ccccc2)cc1 (stereo not given),inactive
17,C=CS(=O)(=O)c1ccc(Oc2ccc(S(=O)(=O)C=C)cc2)cc1,inactive
18,COc1ccc(C(=O)c2ccc(Cl)c([N+](=O)[O-])c2)cc1,inactive
19,Cc1cccc(CNc2ncnc3ccc(-c4cccc(NS(C)(=O)=O)c4)cc23)c1,inactive
20,Cn1nc(-c2ccc(Cl)cc2)nc2c(=O)n(C)c(=O)nc1-2,inactive

row,Compound,Potency
1,Cc1sc2ncnc(Sc3nnnn3-c3ccc(Cl)cc3)c2c1C,inactive
2,Cn1c(=O)cc(Nc2ccccc2)c2c(=O)n(-c3ccccc3)c(=O)n(-c3ccccc3)c21,inactive
3,CS(=O)(=O)Nc1cccc(-c2ccc3ncnc(Nc4ccc(F)cc4)c3c2)c1,inactive
4,COc1ccc(N=C2C(=Nc3ccc(OC)cc3)N(c3ccc(OC)cc3)C(=S)N2C)cc1,4.47 µM (active)
5,Cc1ccc(Nc2ncnc3sc(C)c(C)c23)cc1C,inactive
6,COc1ccc(-c2n(CC(=O)OC3CC(C)CCC3C(C)C)c3ccccc3[n+]2C)cc1 (stereo not given),inactive
7,CC(C)Cn1c(N)c(C(=O)CSc2ccc3c(c2)OCCO3)c(=O)n(C)c1=O,inactive
8,COc1cc2ncnc(NCc3cccc(Cl)c3)c2cc1OC,inactive
9,C/C(=N\Nc1nnc(-c2ccccc2)c(-c2ccccc2)n1)c1cccc([N+](=O)[O-])c1,inactive
10,CC(=O)N1CCC(=NNc2nc3ccccc3s2)CC1,inactive
11,Cc1nc2ccccc2nc(=O)c1NNc1ccccc1,inactive
12,CN(C)c1ccc(Nc2c3c4c(cccc4n(C)c2=O)C(=O)c2ccccc2-3)cc1,3.16 µM (active)
13,C=C[C@@]1(C)CC(=O)[C@@]2(O)[C@@]3(C)[C@@H](O)CCC(C)(C)[C@@H]3[C@H](O)[C@H](OC(C)=O)[C@@]2(C)O1,inactive
14,COc1ccc(-c2ccc(SCC(=O)N3CCCC3)nn2)cc1OC,inactive
15,COc1cc(C(=O)Nc2nc(-c3cccs3)cs2)cc(OC)c1OC,inactive
16,c1ccc(Nc2ncnc3sc4c(c23)CCC4)cc1,inactive
17,Cc1noc(NS(=O)(=O)c2ccc(NC(=O)COc3ccc(Cl)cc3Cl)cc2)c1C,inactive
18,CS(=O)(=O)CCNCc1nc(-c2ccc3ncnc(Nc4ccc(OCc5cccc(F)c5)c(Cl)c4)c3c2)cs1,inactive
19,COC(=O)Cc1c(C)c2ccc(OC(=O)c3ccco3)cc2oc1=O,inactive
20,Cc1ccc(NNc2c(C)nc3ccccc3nc2=O)cc1,inactive
